A short description of test [1]: qHTS Assay for Lipid Storage Modulators (AID 1519; calls by dose curve; for activity change, negative = inhibition: % is set by controls: 0 for no effect and ±100 for the full control effect). As to conditions: Drosophila S3 cells, BODIPY lipid droplet/cell ratio, laser cytometry, cells loaded with oleic acid. In short, it runs like this: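 Cells seeded at 5,000 per well were treated with compounds over a concentration series and loaded with oleic acid (400 uM, as added). Lipid droplet fluorescence (488 nm excitation, 500-530 nm channel) was read by laser-scanning cytometry and normalized to 20 uM Triacsin C.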
(In general: Quantitative high-throughput screening tests each substance at several concentrations.)

Test [2] can be described thus: Counterscreen for APE1 Inhibitors: Fluorescent Dye Displacement Validation Assay (AID 1707).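 Note: plate controls were ThO with dsDNA and no compound for no effect and ThO without dsDNA for full effect.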 As to conditions: fluorescent dye displacement from DNA; series mostly up to 57.1 µM. In short, it runs like this:
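ThO 250 nM + dsDNA 50 nM (THF abasic site, 5'-TAMRA), Tris-HCl pH7.5/50mM NaCl/2 mM MgCl2/0.01% Tween-20; compounds pin-transferred; ex 480/em 540 nm endpoint. Neutral = no compound; no-DNA ThO wells = negative control.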

The target in test [3] is Endonuclease 4 (Escherichia coli (strain K12)) (UniProt P0A6C1). The test is described as follows: Counterscreen for APE1 Inhibitors: qHTS Validation Assay for Inhibitors of Endonuclease IV (AID 1708). Note: % is set by controls: 0 for no effect and ±100 for the full control effect. As to conditions: E. coli endonuclease IV, DNA cleavage fluorescence; series mostly up to 57.1 µM. In short, it runs like this:
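Concentration-response counterscreen run identically to the APE1 assay: 15 min room-temperature preincubation of 2 nM enzyme with compound, reaction started with 50 nM quenched abasic DNA, progress taken from kinetic fluorescence.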

A short description of test [4]: qHTS for differential inhibitors of proliferation of Plasmodium falciparum line 7G8 (AID 1815).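 Note: potency is the fitted concentration of half-maximal effect; parasite growth measured after three days of incubation.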 As to conditions: Plasmodium falciparum 7G8 proliferation inhibition; series mostly up to 28.7 µM.
Test [5] is described as follows: qHTS for differential inhibitors of proliferation of Plasmodium falciparum line GB4 (AID 1816).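 Note: potency is the fitted concentration of half-maximal effect; parasite growth measured after 72 h incubation.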 As to conditions: Potency: Plasmodium falciparum GB4 proliferation inhibition; series mostly up to 28.7 µM.
Test [6] can be described thus: qHTS for differential inhibitors of proliferation of Plasmodium falciparum line 3D7 (AID 1876). Note: potency is the fitted concentration of half-maximal effect. As to conditions: P. falciparum 3D7 proliferation inhibition; series mostly up to 28.7 µM.
A short description of test [7]: qHTS for differential inhibitors of proliferation of Plasmodium falciparum line D10 (AID 1877).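 For activity change, negative = inhibition: plate controls were vehicle wells for no effect and reference inhibitor wells for full effect.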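 Note: parasites grown with compound for 72 h before DNA staining.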 Note: potency is the fitted concentration of half-maximal effect. As to conditions: series mostly up to 28.7 µM.
Test [8] can be described thus: qHTS for differential inhibitors of proliferation of Plasmodium falciparum line Dd2 (AID 1882).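 For activity change, negative = inhibition: plate controls were DMSO vehicle for no effect and 0.29 µM artemisinin for full effect.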 Note: nearly all actives have a fitted effect of over 65% in size. Note: potency is the fitted concentration of half-maximal effect. As to conditions: Potency: Plasmodium falciparum Dd2 proliferation inhibition; series mostly up to 28.7 µM. In short, it runs like this:
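Dd2-infected erythrocytes (0.3% parasitemia, 2.5% hematocrit final) incubated with compound 72 h at 37 C, 5% CO2; lysed with saponin/Triton buffer containing SYBR Green I, incubated overnight in the dark, then read by fluorescence (485/535 nm). Normalized to 0.29 uM artemisinin and DMSO.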

Test [9] can be described thus: qHTS for differential inhibitors of proliferation of Plasmodium falciparum line W2 (AID 1883).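 Note: potency is the fitted concentration of half-maximal effect; parasites grown with compound for 72 h before lysis and staining.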 As to conditions: Potency: Plasmodium falciparum W2 proliferation inhibition; series mostly up to 28.7 µM.
Test [10] in a line: qHTS for differential inhibitors of proliferation of Plasmodium falciparum line HB3 (AID 1886).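 For activity change, negative = inhibition: plate controls were vehicle for no effect and reference inhibitor for full effect.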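 Note: parasites grown with compound for 72 h before SYBR Green readout.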 Note: potency is the fitted concentration of half-maximal effect. As to conditions: Potency: Plasmodium falciparum HB3 proliferation inhibition; series mostly up to 28.7 µM.
The target of test [11] is Ferritin light chain (Equus caballus) (UniProt P02791). The test is described as follows: qHTS Validation Assay for Identification of Novel General Anesthetics (AID 2323). Note: % is set by controls: 0 for no effect and ±100 for the full control effect. As to conditions: horse apoferritin, anesthetic-site fluorescent probe displacement; series mostly up to 76.9 µM. Summed up:
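10 uM horse-spleen apoferritin + 1-AMA (50% saturated, PBS); cpd pin-transferred, 10 min RT. Ex 380/Em 535 nm endpoint. Activity normalized between free 1-AMA and 1-AMA/apoferritin; 4-parameter Hill fit of concentration-response.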

Test [12] concerns the target ATP-dependent DNA helicase Q1 (Homo sapiens) (UniProt P46063). The test is described as follows: qHTS Validation Assay for Inhibitors of RecQ-Like Dna Helicase 1 (RECQ1) (AID 2353).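 Note: plate controls were DMSO vehicle for no effect and enzyme-free control for full effect.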 As to conditions: recombinant RECQ1 helicase DNA unwinding assay; series mostly up to 25.6 µM. Summed up:
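50 nM RECQ1T1 preincubated 15 min with compound in Tris pH 8.0 buffer with MgCl2, DTT, Tween-20 and 2.5 ug/ml poly(dI-dC); started with 200 nM TAMRA/BHQ-2 forked duplex and 2 mM ATP. Unwinding read as fluorescence (525/598 nm), two reads 2 h apart.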

Test [13] addresses RecQ-like DNA helicase BLM (Homo sapiens) (UniProt P54132). As to the kind of experiment: qHTS Validation Assay for Inhibitors of Bloom's syndrome helicase (BLM) (AID 2364).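 For activity change, negative = inhibition: plate controls were DMSO vehicle for no effect and enzyme-free control for full effect.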 Note: potency is the fitted concentration of half-maximal effect. As to conditions: BLM helicase DNA unwinding, fluorescence, in vitro; series mostly up to 57.1 µM. Summed up:
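BLM 50 nM in 25 mM Tris-HCl pH 8.0, 5 mM NaCl, 2 mM MgCl2, 1 mM DTT, 0.01% Tween-20, 2.5 ug/ml poly(dI-dC); 15 min cpd preinc, RT. Start: 200 nM forked DNA + 2 mM ATP (final). TAMRA read, 2 reads 2 h apart.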

A short description of test [14]: Cytometric Cell-Based qHTS for Inhibitors of the mTORC1 Signaling Pathway in MEF (Tsc2-/-, p53-/-) Cells (AID 2660).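 Note: percent of cells above a phospho-rpS6 to PI ratio cutoff in each well; plate controls were DMSO for no effect and rapamycin for full effect.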 As to conditions: mTORC1 pathway cytometry; series mostly up to 38.3 µM. Summed up:
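Percent of cells positive for normalized phospho-S6 staining is reported, with the cutoff set from rapamycin (7.5 nM) versus DMSO wells. Tsc2-/-, p53-/- MEFs received compound for 24 hrs.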

Test [15] is described as follows: High Content Imaging Cell-Based qHTS for Inhibitors of the mTORC1 Signaling Pathway in MEF (Tsc2-/-, p53-/-) Cells (AID 2666).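 Note: percent of cells scored positive for phospho-rpS6 Ser235/236 immunostaining by imaging.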 As to conditions: at 38.3 µM (top of the series). In short, it runs like this: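 Read-out: % positive cells per well, with thresholds from highest- and lowest-signal wells, based on phospho-rpS6 (Ser235/236) intensity normalized to Hoechst nuclear stain. Cells: Tsc2-/-, p53-/- MEFs carrying empty vector; compound 24 hrs, 37 degree Celsius.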

The target in test [16] is alpha-glucosidase (Oryza sativa, rice) (UniProt Q653V4). The test is described as follows: Counterscreen for Glucocerebrosidase Inhibitors: qHTS Assay for Rice alpha-Glucosidase at pH 5.0 (AID 997).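 Note: 0% = full activity with enzyme and -100% = basal without enzyme.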 As to conditions: rice alpha-glucosidase enzyme activity; series mostly up to 76.9 µM. In short, it runs like this:
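Rice alpha-glucosidase (4 nM final) with 400 uM 4-methylumbelliferyl-alpha-D-glucopyranoside in citrate buffer pH 5.0, 20 min at room temperature, stopped at pH 10; fluorescence 365/440 nm, compounds 0.7 nM–77 uM, AC50 from Hill fits.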
A general note: A counterscreen serves to expose hits that act by an unwanted route or on another target.

Test [17] has as its target DNA repair nuclease/redox regulator APEX1 (Homo sapiens) (UniProt P27695). The test is described as follows: qHTS Validation Assay for Inhibitors of the Human Apurinic/apyrimidinic Endonuclease 1 (APE1) (AID 1705;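 note: TAMRA fluorescence gain over two minutes as APE1 cuts a quenched THF abasic duplex; % is set by controls: 0 for no effect and ±100 for the full control effect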). As to conditions: purified APE1 endonuclease activity, fluorescence, titration; series mostly up to 57.1 µM. Summed up: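 Read-out: TAMRA fluorescence (525 nm ex, 598 nm em) from cleavage of a quenched THF abasic-site duplex, 50 nM final; activity taken as intensity change between third and first of three reads 60 s apart.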

Setting [18] is: measured here: cell count channel max response.
Where [19] appears, read: measured here: lipid channel max response.

Records with an inconclusive call do not appear. The source made the active and inactive calls. Unless noted, calls come from the whole dose curve; as a rule, active = well fitted curve in the direction sought with a large enough effect; inconclusive = small, poorly fitted or top-dose-only effect, or another doubt; inactive = no such curve, though single readings can be large; an effect the other way counts as inactive or inconclusive.

Sequence of DNA repair nuclease/redox regulator APEX1 (Homo sapiens) (P27695 whole entry, looked up): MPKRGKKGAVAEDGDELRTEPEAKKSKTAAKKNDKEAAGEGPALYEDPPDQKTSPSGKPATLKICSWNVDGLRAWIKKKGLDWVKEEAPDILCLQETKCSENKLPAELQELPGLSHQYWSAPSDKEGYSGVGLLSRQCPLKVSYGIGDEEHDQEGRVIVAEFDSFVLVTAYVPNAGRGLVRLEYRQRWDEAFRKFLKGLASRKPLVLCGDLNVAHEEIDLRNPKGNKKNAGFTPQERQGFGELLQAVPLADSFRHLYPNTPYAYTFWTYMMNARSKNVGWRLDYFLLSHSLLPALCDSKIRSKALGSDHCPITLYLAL
Sequence of ATP-dependent DNA helicase Q1 (Homo sapiens) (P46063 whole entry, looked up): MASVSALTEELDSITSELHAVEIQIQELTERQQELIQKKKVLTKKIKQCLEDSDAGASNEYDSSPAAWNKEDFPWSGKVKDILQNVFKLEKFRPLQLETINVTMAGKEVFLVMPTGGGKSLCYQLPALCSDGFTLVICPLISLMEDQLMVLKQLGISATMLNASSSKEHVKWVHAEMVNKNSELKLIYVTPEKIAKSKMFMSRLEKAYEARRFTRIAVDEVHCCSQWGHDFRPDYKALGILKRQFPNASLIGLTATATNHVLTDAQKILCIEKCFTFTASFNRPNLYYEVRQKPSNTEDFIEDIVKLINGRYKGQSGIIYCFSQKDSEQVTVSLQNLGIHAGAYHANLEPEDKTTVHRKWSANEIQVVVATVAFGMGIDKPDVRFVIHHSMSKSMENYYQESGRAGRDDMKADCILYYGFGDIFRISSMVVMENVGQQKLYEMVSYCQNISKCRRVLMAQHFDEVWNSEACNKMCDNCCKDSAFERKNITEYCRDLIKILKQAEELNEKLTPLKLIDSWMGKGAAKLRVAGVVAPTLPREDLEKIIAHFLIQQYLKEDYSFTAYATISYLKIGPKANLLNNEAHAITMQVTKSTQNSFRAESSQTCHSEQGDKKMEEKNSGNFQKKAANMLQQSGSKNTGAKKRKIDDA
Sequence of RecQ-like DNA helicase BLM (Homo sapiens) (P54132 whole entry, looked up): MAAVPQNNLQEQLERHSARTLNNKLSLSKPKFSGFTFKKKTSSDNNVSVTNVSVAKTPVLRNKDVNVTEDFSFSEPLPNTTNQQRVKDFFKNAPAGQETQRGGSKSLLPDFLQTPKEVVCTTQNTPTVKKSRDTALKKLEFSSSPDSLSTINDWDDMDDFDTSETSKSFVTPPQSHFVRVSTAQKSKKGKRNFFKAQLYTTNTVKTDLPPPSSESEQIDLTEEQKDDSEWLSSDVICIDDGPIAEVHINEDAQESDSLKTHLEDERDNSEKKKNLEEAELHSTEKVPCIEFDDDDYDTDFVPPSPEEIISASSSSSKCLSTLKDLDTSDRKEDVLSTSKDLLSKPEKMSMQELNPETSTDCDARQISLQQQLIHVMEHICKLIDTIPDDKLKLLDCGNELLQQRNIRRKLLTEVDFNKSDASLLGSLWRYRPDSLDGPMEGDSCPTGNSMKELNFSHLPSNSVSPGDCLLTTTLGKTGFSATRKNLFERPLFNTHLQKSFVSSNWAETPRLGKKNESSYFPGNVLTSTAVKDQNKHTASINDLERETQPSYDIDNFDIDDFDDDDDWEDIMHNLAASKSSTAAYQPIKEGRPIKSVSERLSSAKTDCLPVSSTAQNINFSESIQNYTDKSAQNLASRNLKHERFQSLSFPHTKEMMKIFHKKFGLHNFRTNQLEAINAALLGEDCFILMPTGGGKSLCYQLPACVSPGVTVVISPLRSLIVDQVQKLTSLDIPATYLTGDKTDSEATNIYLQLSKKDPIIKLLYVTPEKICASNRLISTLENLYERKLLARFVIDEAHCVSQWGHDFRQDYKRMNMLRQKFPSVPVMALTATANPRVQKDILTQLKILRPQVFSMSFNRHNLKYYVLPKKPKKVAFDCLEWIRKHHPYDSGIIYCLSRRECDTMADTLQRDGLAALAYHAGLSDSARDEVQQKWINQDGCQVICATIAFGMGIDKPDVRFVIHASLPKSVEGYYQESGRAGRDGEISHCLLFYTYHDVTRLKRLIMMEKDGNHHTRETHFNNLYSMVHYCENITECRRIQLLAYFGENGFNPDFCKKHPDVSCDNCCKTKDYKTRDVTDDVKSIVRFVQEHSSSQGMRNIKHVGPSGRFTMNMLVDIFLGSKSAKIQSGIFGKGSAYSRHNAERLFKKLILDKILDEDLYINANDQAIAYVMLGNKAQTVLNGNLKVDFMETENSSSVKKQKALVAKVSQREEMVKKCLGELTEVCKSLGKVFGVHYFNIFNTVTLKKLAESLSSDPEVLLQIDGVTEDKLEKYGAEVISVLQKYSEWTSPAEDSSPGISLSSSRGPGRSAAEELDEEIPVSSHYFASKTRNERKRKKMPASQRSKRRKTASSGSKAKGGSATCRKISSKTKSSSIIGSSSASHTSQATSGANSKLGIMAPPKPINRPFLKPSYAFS
Sequence of Ferritin light chain (Equus caballus) (P02791 2-175 limits assumed): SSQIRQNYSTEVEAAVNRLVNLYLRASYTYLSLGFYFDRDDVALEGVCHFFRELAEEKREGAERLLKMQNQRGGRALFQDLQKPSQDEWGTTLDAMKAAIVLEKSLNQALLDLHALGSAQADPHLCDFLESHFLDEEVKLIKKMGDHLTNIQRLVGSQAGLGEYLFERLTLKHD

`CC(C)C[C@H](NC(=O)[C@@H](O)[C@H](N)Cc1ccccc1)C(=O)O`: the activity change, negative = inhibition in test [1] (at 57.5 µM (top of the series)) was -0.597% (inactive). In addition, the max response is -1.56% in test [1] (setting [18]) and -0.689% in test [1] (setting [19]). In addition, the compound was called inactive in test [2], in [3], in test [11], in test [12], in test [14] and in [15]. In addition, the Potency was 2510 nM (active) in test [4]; 2510 nM (active) in [5]; 631 nM (active) in test [6]; 2820 nM (active) in test [7]; 2240 nM (active) in [8]; 1000 nM (active) in test [9]. In addition, the Potency in [10] is 3550 nM (active). In addition, in [13], the Potency entry was “inactive”.

`Nc1ncnc2nc(-c3ccc(N4CCOCC4)nc3)cc(-c3cccc(Br)c3)c12`: the compound was called inactive in test [14] and in [15].

On to `C1COC(NC(C2CC2)C2CC2)=N1`, for which the call in test [16], in [17], in test [2], in test [3], in test [11] and in test [12] was inactive. Besides, the result in [14] and in [15] was inactive. In addition, the activity change, negative = inhibition in test [1] (at 25.7 µM (top of the series)) was -4.99% (inactive). Also, the values for the max response in test [1] (setting [18]) and in test [1] (setting [19]) were 3.69% and -12.8%, respectively. Also, the results for the Potency in [4], in [9] and in test [10] were 7940 nM (active), 14100 nM (active) and 10000 nM (active), respectively. For the same compound, the Potency result in test [13] is “inactive”.

`OC(CN1CCC(Cc2ccc(F)cc2)CC1)c1ccc(Cl)cc1` (stereo not drawn): the call in test [16], in test [17], in [2], in [3], in [12] and in test [14] was inactive. In addition, in test [15], the compound was called inactive. The Potency in test [4] is 501 nM (active); in test [5] it was 355 nM (active); in [6], 1260 nM (active); in test [7], 2510 nM (active); in [8], 1260 nM (active); in test [9], 282 nM (active). Moreover, the Potency in test [10] was 1410 nM (active).

For `NC(N)=NC(=O)c1nc(Cl)c(N)nc1N`, the call in test [16], in [17], in [3], in [12], in test [14] and in test [15] was inactive.

For the compound `CCOC(=O)C1=C[C@@]2(CC)CCCN3CCc4c(n1c1ccccc41)[C@H]32`, the call in test [16] was inactive. In addition, in [1] (at 25.7 µM (top of the series)), the activity change, negative = inhibition is -1.77% (inactive). For the same compound, the max response in test [1] (setting [18]) was -14.2%; in [1] (setting [19]) it was -15.3%.

Regarding `CCOC(=O)N1CCC(=C2c3ccc(Cl)cc3CCc3cccnc32)CC1`, the result in test [16], in test [17], in test [2], in test [3], in [11] and in test [12] was inactive. Besides, the outcome in test [14] was inactive. Further, the activity change, negative = inhibition in [1] (at 57.5 µM (top of the series)) was 3.85% (inactive). In addition, the max response in [1] (setting [18]) came to 1.57%; in test [1] (setting [19]), 11.7%. The Potency in [4] was 2240 nM (active); in test [5] it was 10000 nM (active); in [6], 12600 nM (active); in test [7] it was 10000 nM (active); in [8], 10000 nM (active); in [9], 5010 nM (active). Further, in [10], the Potency was 10000 nM (active).

Take `CC(C)(Sc1ccc(CCN(CCCCC2CCCCC2)C(=O)NC2CCCCC2)cc1)C(=O)O`: the outcome in test [16], in [17], in test [2], in [14] and in test [15] was inactive. In [1] (at 57.5 µM (top of the series)), the activity change, negative = inhibition is -0.767% (inactive). Further, the max response in test [1] (setting [18]) stood at 16.5%; in test [1] (setting [19]), 13.3%. The Potency result in test [6], in test [7], in test [8] and in test [10] was “inactive” in each case. The Potency in test [13] is 28200 nM (active).
